Rows were chosen to be rich in hits. Some 6% of all compounds tested hit in one or more screens of this group.
DRD3 antagonist: qHTS of D3 Dopamine Receptor Antagonist: qHTS; D(3) dopamine receptor (Homo sapiens), P35462; AID 652054, 2013; max response, negative = inhibition, %; D3R cells, DiscoveRx beta-arrestin luminescence, antagonist mode; stronger effect = lower value; 2.5% of 360,000 active; in the data active = max response below about -50%; inconclusive = no clear call, values can overlap the other calls; note: % is set by controls: 0 for no effect and ±100 for the full control effect
Target sequence (P35462 whole entry, looked up): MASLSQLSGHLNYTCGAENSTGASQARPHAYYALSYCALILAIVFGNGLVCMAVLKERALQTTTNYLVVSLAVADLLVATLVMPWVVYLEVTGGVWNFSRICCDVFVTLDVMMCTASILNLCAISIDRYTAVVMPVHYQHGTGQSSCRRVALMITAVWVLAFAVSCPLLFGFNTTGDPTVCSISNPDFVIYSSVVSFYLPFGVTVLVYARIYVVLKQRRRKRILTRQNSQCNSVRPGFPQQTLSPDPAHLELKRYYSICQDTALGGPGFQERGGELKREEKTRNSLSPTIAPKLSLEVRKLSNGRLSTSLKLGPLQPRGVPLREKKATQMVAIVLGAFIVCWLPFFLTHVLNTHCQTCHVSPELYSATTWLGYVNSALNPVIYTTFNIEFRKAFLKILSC
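Cells plated overnight at 1500 cells/well, then exposed to library compounds with dopamine controls for 90 minutes at 37 degrees C. DiscoveRx reagent added for 30–60 minutes at room temperature; luminescence read, quantitative HTS format.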
DRD3 agonist: qHTS of D3 Dopamine Receptor Agonist: qHTS | 0.58% of 410,000 active | D(3) dopamine receptor (Homo sapiens), P35462 | D3R DiscoveRx beta-arrestin cells, luminescence, 90 min | AID 652048, 2013 | max activation, %; in the data active = max activation above about 30%; note: 0% is about no effect
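Agonist mode: compounds and dopamine controls were applied to plated cells for 90 min at 37 degrees C after an overnight attachment at 1500 cells/well. Luminescent read-out followed 30 - 60 minutes at room temperature with DiscoveRx detection reagent.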
D1 antagonist: Antagonist of Human D 1 Dopamine Receptor: qHTS; D(1A) dopamine receptor (Homo sapiens), P21728; HEK293 TREx D1 cells, calcium flux, dopamine EC80; stronger effect = lower value; activity change, negative = inhibition, % at 10 µM; 3.2% of 360,000 active; in the data active = activity change below about -30%; note: % is set by controls: 0 for no effect and ±100 for the full control effect
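Compound effects on dopamine-evoked calcium signalling were measured in tetracycline-induced HEK293 Trex D1 cells. Dopamine at EC80 followed a 180 s compound pre-read, and fluorescence was tracked kinetically for 180 s more.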
D1 ag: Allosteric Agonists of the Human D1 Dopamine Receptor: qHTS | D(1A) dopamine receptor (Homo sapiens), P21728 | HEK293 T-REx D1 cells, calcium flux, agonist mode | activation, % at 2 µM | 1% of 360,000 active | AID 504660, 2011; in the data active = activation above about 30%; note: 0% is about no effect
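Inducible HEK293 T-REx D1 cells, force-coupled to calcium signalling, were plated at 4000 cells/well with tetracycline and held overnight at 30 C. After no-wash calcium dye loading, compound-evoked calcium rise over 180 s flagged agonists.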
D1 potentiator: Potentiators of Human D1 Dopamine Receptor: qHTS; potentiation, % at 10 µM; D(1A) dopamine receptor (Homo sapiens), P21728; HEK293 TREx D1 cells, calcium flux, dopamine EC20 potentiation; 0.036% of 360,000 active; in the data active = potentiation above about 30%; note: 0% is about no effect
Chronic BCR inh: qHTS Assay to Find Inhibitors of Chronic Active B-Cell Receptor Signaling | Potency, µM (doses to about 46.1 µM), without a hit: top-dose activity change, negative = inhibition, actives largely listed as inhibitors | AID 493014, 2011 | 0.05% of 340,000 active | ABC-DLBCL IkBa-CBG/CBR reporter, luminescence ratio, 4 h; active = well fitted inhibition curve with a large enough effect in the signal ratio, with a control signal flat, not every such curve was filed as active; inconclusive = small, poorly fitted or top-dose-only effect, or effect the other way, or a change in a side signal; the % refers to the signal ratio;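 note: potency is the fitted concentration of half-maximal effect; plate controls were basal doxycycline-induced cells for no effect and cells given 10 µM MG132 for full effect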
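Cell line TMD8 (human ABC DLBCL), stably expressing tet-inducible CBG68-IkBa fusion and CBR; IMDM/0.5% FBS; cpd up to 46 uM; dox induction, 4 h, 37C/5% CO2; dual luminescence; green/red ratio; MG132 control.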
* hit, by the source's call; ! = a repeat was not active.

`CC(C)CN1CCN(Cc2ccc(Oc3ncccn3)cc2)CC1CCO` (stereo not given) gave DRD3 antagonist -10, DRD3 agonist -14, D1 antagonist -8, D1 ag 3, D1 potentiator -4 and Chronic BCR inh -4%.
O=C(NCCCn1cccn1)c1cc(COc2ccccc2)on1 was read as DRD3 antagonist 0 and DRD3 agonist -5.
CN1CCCc2cc3c(C(F)(F)F)cc(=O)oc3nc21 was read as DRD3 antagonist 6, DRD3 agonist 2, D1 antagonist 2, D1 ag 53*, D1 potentiator -1 and Chronic BCR inh -1%.
C(=C\c1ccccc1)/CN1CCN(C(c2cccc3ccccc23)c2nnnn2C2CCCC2)CC1 (stereo not given) was read as DRD3 antagonist -99* and DRD3 agonist -13.
`COC(=O)c1cc(NS(=O)(=O)c2ccc3c(c2)OCCO3)ccc1Cl` gave DRD3 agonist -3, D1 antagonist -10, D1 ag 11 and D1 potentiator 0.
`COc1ccc(CN2CCN(c3ccccc3OC)CC2)c(OC)c1` gave DRD3 antagonist -100*, DRD3 agonist -5, D1 antagonist -46*, D1 ag 4, D1 potentiator 4 and Chronic BCR inh -1%.
For COc1cc(CC(=O)OCC(=O)Nc2sccc2C(N)=O)cc(OC)c1OC the results were DRD3 antagonist 51, DRD3 agonist 32*, D1 antagonist -27, D1 ag 11, D1 potentiator -1 and Chronic BCR inh -13%.
COc1ccc2c(C)c(C(=O)O)oc2c1 was read as DRD3 antagonist 0, DRD3 agonist -6, D1 antagonist 2, D1 ag 0, D1 potentiator 4 and Chronic BCR inh inconclusive.
For CC(=O)NCC1COc2ccccc2O1 (stereo not given) the results were DRD3 antagonist 4, DRD3 agonist 3, D1 antagonist -11, D1 ag 2, D1 potentiator -9 and Chronic BCR inh -6%.
CCNc1ccc(Br)cc(C(=O)/C=C/c2ccc(Cl)cc2Cl)c1=O was read as DRD3 antagonist -78*, DRD3 agonist -4, D1 antagonist -2, D1 ag 4, D1 potentiator 1 and Chronic BCR inh 11%.
For CCN(CC)S(=O)(=O)c1ccc(N=NC2=C(O)CCCC2=O)cc1 the results were DRD3 antagonist -9, DRD3 agonist 0, D1 antagonist -12, D1 ag 1, D1 potentiator 2 and Chronic BCR inh -2%.
Screening O=C(Cc1cccc(NC(=O)C2CCCN(C(=O)CCc3ccccc3)C2)c1)Nc1cccc(C(=O)N2CCCCC2)c1 (stereo not given) returned DRD3 antagonist 0 and DRD3 agonist 0.
Screening Cc1cc(C(=O)NCC2CCCCC2)ccc1[N+](=O)[O-] returned DRD3 antagonist -13, DRD3 agonist -9, D1 antagonist 0, D1 ag 3, D1 potentiator 1 and Chronic BCR inh inconclusive.
Screening CN1CCN(c2ncccc2S(=O)(=O)N2CCCCC2)CC1 returned DRD3 antagonist -67*, DRD3 agonist -15, D1 antagonist -17, D1 ag 2, D1 potentiator -8 and Chronic BCR inh inconclusive.
For O=[N+]([O-])c1cccc(/C=N/n2c(COc3ccccc3)n[nH]c2=S)c1 the results were DRD3 antagonist -2, DRD3 agonist -31, D1 antagonist 4, D1 ag 8, D1 potentiator 3 and Chronic BCR inh 7%.
Cc1cc(Br)cn2c(Cc3ccccc3)c(-c3cccc(Br)c3)nc12 was read as DRD3 antagonist -51* and DRD3 agonist -12.
For C[C@H]1COC(=O)[C@H](Cc2ccc(F)cc2)C/C=C\C[C@H](CC(=O)NCCO)C(=O)N1 the results were DRD3 antagonist -18, DRD3 agonist 30* and Chronic BCR inh 2%.
`Brc1ccc(CNCCCSc2nnnn2-c2ccccc2)cc1` gave DRD3 agonist 9, D1 antagonist -4, D1 ag 95* and D1 potentiator 1.
COc1ccc(C(C)(C)C)cc1NC(=O)c1cc(S(=O)(=O)N(C)C)ccc1N1CCCC1 was read as DRD3 antagonist -9, DRD3 agonist -7, D1 antagonist -51*, D1 ag 4, D1 potentiator -9 and Chronic BCR inh inconclusive.
`COc1ccc(NC(=O)CCC(=O)OCc2ccc([N+](=O)[O-])cc2)cc1` gave DRD3 antagonist -15, DRD3 agonist -1, D1 antagonist -31*, D1 ag 2, D1 potentiator 0 and Chronic BCR inh 4%.
O=C1N(Cc2cccc(Cl)c2)C[C@@H]2C[C@@H](c3ccc4nonc4c3)N3CCC[C@@]123 was read as DRD3 antagonist -9, DRD3 agonist -3, D1 antagonist -36*, D1 ag 8, D1 potentiator -5 and Chronic BCR inh inconclusive.
For O=C(Nc1ccc(Cl)cc1)C(NS(=O)(=O)c1cccs1)c1ccccc1 (stereo not given) the results were DRD3 agonist -5, D1 antagonist -3, D1 ag 2 and D1 potentiator 1.
Screening CCC12CN3CC(CC)(CN(C1)C3c1cc(Br)ccc1OC)C2=O (stereo not given) returned DRD3 agonist 6, D1 antagonist 11, D1 ag -1 and D1 potentiator -3.
`Cc1onc(-c2ccccc2)c1C(=O)NC(=S)Nc1sc2c(c1C#N)CCC(C)C2` (stereo not given) gave DRD3 antagonist 3, DRD3 agonist 35*, D1 antagonist 13, D1 ag 3, D1 potentiator -8 and Chronic BCR inh -6%.
Screening CCc1cccc(NC(=O)c2oc3ccc4c(c3c2C)C(=O)CC(C)(C)O4)c1 returned DRD3 agonist 6, D1 antagonist -4, D1 ag 3 and D1 potentiator 1.
Screening Oc1ccccc1CNc1ccc(Br)cn1 returned DRD3 antagonist 137, DRD3 agonist 7, D1 antagonist -1, D1 ag 0, D1 potentiator -10 and Chronic BCR inh inconclusive.
O=C(Nc1cc(S(=O)(=O)N2CCCCC2)ccc1Cl)c1ccccc1NS(=O)(=O)c1ccc(F)cc1 was read as DRD3 antagonist 0, DRD3 agonist 2, D1 antagonist -33*, D1 ag 17, D1 potentiator -3 and Chronic BCR inh inconclusive.

Bioassay records (PubChem BioAssay)
